# In all, about 63,000 compounds went through this assay and about 1,100 (1.7%) were called active. The list comes from a sample in which actives are over-represented; it also holds similar structures and randomly drawn compounds. Potency and affinity values are given separately. Unmarked numbers belong to inactive results.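 The calls were made as follows: active = compounds whose percent cytotoxicity in the single-dose primary screen, scaled between solvent and toxic-drug controls, exceeds 50; inactive = the rest.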
# Experiment: viability loss of HPDE-C7K cells – cell-based, fluorescence, HTS, primary screen (AID 431);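 also: 0% = DMSO solvent wells and 100% = doxorubicin-treated wells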
# Conditions: HPDE-C7K KRASV12 cells, Alamar Blue viability, 48 h; at 10 µM; active compounds read high
row,Structure (SMILES),cytotoxicity
1,CC1CCCC(NC(=O)CSc2nnc(N)s2)C1C (stereo not drawn),-4.3%
2,CCOC(=O)Cn1c(=O)n(C2CCCC2)c(=O)c2ccccc21,-5.4%
3,COc1cccc(OCc2nc3ncc(Br)cc3[nH]2)c1,64.8% (active)
4,CCOC(=O)C1CCN(C(c2cccnc2)c2c(NC(=O)c3ccco3)sc(C)c2C)CC1 (stereo not drawn),82.5% (active)
5,COc1ccccc1NC(=O)N(Cc1ccco1)Cc1cc2cc(C)cc(C)c2[nH]c1=O,74.7% (active)
6,O=C(Nc1nnc(-c2cccs2)o1)c1cccc(C(F)(F)F)c1,77.3% (active)
7,COc1cc(C(C)=O)ccc1OC(=O)C(C)N1C(=O)c2ccccc2C1=O (stereo not drawn),-5.8%
8,C=CCn1cnc2c(c1=O)c1nc3ccccc3nc1n2/N=C/c1ccccn1,-21.9%
9,COc1ccc(-c2nnc3sc(-c4cccs4)nn23)cc1OC,11.7%
10,Cc1ccc(S(=O)(=O)N(C)CCCC(=O)NCc2ccc3c(c2)OCO3)cc1,-7.5%
11,Cc1cc(C)n(-c2nc3c(c(=O)[nH]c(=O)n3C)n2CCc2ccccc2)n1,11.3%
12,COCCSc1nnc(-c2cccc(C#N)c2)n1C,-2.9%
13,CS(=O)(=O)N1CCC(NC(=O)Cc2ccccc2)CC1,-2.1%
14,COc1ccc(N2CCN(C(=O)c3cc4c(-c5cccc(OC)c5)nn(C)c4s3)CC2)cc1,15.7%
15,CCN1C(=O)c2cccc3c(NC(=O)c4cccc(N5C(=O)CCC5=O)c4)ccc1c23,-10.7%
16,CCc1nnc(NC(=O)c2cccc(OC)c2)s1,9.1%
17,COc1ccc(-c2nnc3sc(-c4c(OC)cccc4OC)nn23)cc1,10.6%
18,Cc1ccc2nc(-c3ccccn3)oc2c1,9.5%
19,COc1ccc(-c2cc(C(F)(F)F)nc(N3CCCCC3)n2)cc1OC,-2.6%
20,CCC(CC)C(=O)Nc1ccccc1NC(C)=O,-16%
21,COc1ccccc1NC(C)=O,-2.1%
22,CC1N=C2c3ccccc3N=C(SCc3cc(=O)n4cc(Cl)ccc4n3)N2C1=O (stereo not drawn),5.7%
23,CC(=O)c1c(C)[nH]c(C)c1C(C)=O,-3.5%
24,CCn1nnnc1SCCSc1nnnn1CC,9.6%
25,Fc1cccc(Cl)c1Cn1nnc(-c2ccc3c(c2)OCO3)n1,-3.6%

row,Structure (SMILES),cytotoxicity
1,Cc1nnc2sc(-c3cccc(NC(=O)c4cccnc4)c3)nn12,-1%
2,COc1cccc(C2=NOC(C(=O)NC(C)C)C2)c1 (stereo not drawn),-9.8%
3,Cn1c(=O)c2c(nc(CN3CCN(c4ccc(F)cc4)CC3)n2CCN2CCOCC2)n(C)c1=O,-4.6%
4,O=c1c2c3c(sc2ncn1/N=C/c1ccco1)CCCC3,1.1%
5,O=C(c1ccc(F)cc1)C1CCN(CCn2c(=O)[nH]c3ccccc3c2=O)CC1,5.6%
6,Fc1ccc2[nH]c3c(N4CCN(Cc5ccc6c(c5)OCO6)CC4)ncnc3c2c1,95.1% (active)
7,COC(=O)C1=C(C)OC(N)=C(C#N)C1C1CCCCC1 (stereo not drawn),-11.1%
8,COC(=O)C1C(=O)c2c([nH]c(C(=O)OCCOC(C)C)c2C)CC1C (stereo not drawn),-0.2%
9,CC1CCN(S(=O)(=O)c2ccc(NC(=O)c3cccs3)cc2)CC1,15.7%
10,OC(COCc1cccs1)CN1CCN(c2ccccn2)CC1 (stereo not drawn),2.8%
11,CSc1nc(N2CCN(CCO)CC2)c2sc3nc(-c4ccco4)c4c(c3c2n1)CCC4,4.4%
12,Cc1ccc2nc(NC3=NCN(Cc4ccc5c(c4)OCO5)CN3)nc(C)c2c1,12.9%
13,COC(=O)C1=C(N)OC2=C(C(=O)CC(C)(C)C2)C1c1ccoc1 (stereo not drawn),-4%
14,COc1cc2nc(N3CCN(C(=O)C4COc5ccccc5O4)CC3)nc(N)c2cc1OC (stereo not drawn),43.4%
15,CSc1nc(-c2ccco2)cc(-c2ccccc2)c1C#N,45%
16,CCOc1ccccc1CN1CCN(S(C)(=O)=O)CC1,-4.6%
17,Cc1cccc(N2CCN(C(=O)c3ccc(Cl)c(S(=O)(=O)NCc4ccco4)c3)CC2)c1C,55.9% (active)
18,CCC(c1nnnn1C1CCCCC1)N(Cc1ccco1)Cc1cc2ccc(OC)cc2[nH]c1=O (stereo not drawn),64.5% (active)
19,COc1ccc(NC(=O)CS(=O)CC(=O)NCc2cccc(C(F)(F)F)c2)cc1 (stereo not drawn),1%
20,CN=C(Nc1cc(C)nn1CCC#N)c1ccccc1F,4.4%
21,CCCNC(=O)c1ccccc1NS(=O)(=O)c1ccc2c(c1)OCCO2,28.6%
22,CN(CC(=O)Nc1ccccc1Cl)C(=O)COC(=O)CNC(=O)c1ccc(Br)o1,-18.6%
23,COc1cccc(C(=O)Nc2nnc(-c3cccs3)o2)c1,15.6%
24,CC(C)N1C(=O)C2C(C(=O)NC3CCCCC3)C3C=CC2(O3)C1C(=O)NC1CCCCC1 (stereo not drawn),13.7%
25,Cn1c(SCC(=O)NC(C)(C)C)nnc1-c1ccc(C(C)(C)C)cc1,8.1%

row,Structure (SMILES),cytotoxicity
1,O=C1c2ccncc2C(=O)N1C1CCCCC1,2.8%
2,Cc1oc(-c2ccc(Cl)cc2)nc1CN1CCC(C(=O)N2CCN(c3ccccn3)CC2)CC1,8%
3,CC(=O)C1=C(C)N=c2s/c(=C/c3ccc4c(c3)OCO4)c(=O)n2C1c1ccc(N(C)C)cc1 (stereo not drawn),-0.2%
4,Cc1cc(C)cc(N2C(=O)CC(N3CCOCC3)C2=O)c1 (stereo not drawn),1.2%
5,O=C(CSc1nnc(-c2ccccn2)n1Cc1ccccc1)NC1CCCC1,-15.2%
6,O=C(Nc1ccc(CN2CCOCC2)cc1)c1cc2ccccc2o1,5.8%
7,O=C1CC(c2cccc(Cl)c2)Cc2nc(N3CCOCC3)ncc21 (stereo not drawn),-18.3%
8,Cc1sc(NC(=O)c2ccco2)c(C(c2ccncc2)N2CCOCC2)c1C (stereo not drawn),-8.8%
9,CCCn1c(=C(C#N)C#N)s/c(=C2\C=Cc3ccccc3N2CC)c1=O,6%
10,Cc1cc(Nc2ccccc2C(=O)O)nc2nc3ccccc3c(=O)n12,-5.3%
11,CC1CCCN(C(=O)Cn2nnc(-c3cccnc3)n2)C1 (stereo not drawn),1%
12,O=C(C(NS(=O)(=O)c1cccs1)c1ccccc1)N1CCN(c2ccccc2)CC1 (stereo not drawn),-9.8%
13,CC(=O)NCCSC(=O)c1ccc(F)cc1,-2.7%
14,Cc1ccc(C2CC(C(F)F)n3ncc(C(=O)Nc4cnn(Cc5ccccc5C)c4)c3N2)cc1 (stereo not drawn),21.9%
15,Cc1ccc(C)c(N2CCN(C(=O)c3ccc(NS(=O)(=O)c4c(C)noc4C)cc3)CC2)c1,17.4%
16,CN(C)c1ccc(-c2nn3c(-c4ccc(Cl)cc4Cl)nnc3s2)cc1,50.5% (active)
17,c1ccc(-c2cc(-c3nc(-c4ccccn4)no3)c3ccccc3n2)cc1,60.7% (active)
18,CN(C)c1ncc(C(=O)O)cn1,21.7%
19,COc1ccc(CCNC(=O)c2cnn3cccnc23)cc1OC,-0.5%
20,CSc1nc2ccc(NS(=O)(=O)c3ccc(Cl)s3)cc2s1,54.6% (active)
21,O=C1CC(c2ccco2)CC(O)=C1C=Nc1cc(Cl)ccc1O (stereo not drawn),75.8% (active)
22,CCCc1ccc(OCC(=O)O)cc1,2.3%
23,O=C(Oc1cccc(Br)c1)c1cccnc1,-13.7%
24,COc1cc(C2=NOC(C(=O)NCc3ccc(F)cc3)C2)cc(OC)c1OC (stereo not drawn),55.1% (active)
25,Cc1ccccc1-c1cc(-c2ccccc2O)n[nH]1,44%

row,Structure (SMILES),cytotoxicity
1,COc1cc(C(=S)N2CCCCC2)ccc1OCC(=O)N1CCCC1,-1.9%
2,Cc1cc(C)c2nc(NC3=NCN(CCN4CCOCC4)CN3)nc(C)c2c1,-2%
3,CCN=C1SC(C(N)=O)CC(=O)N1CC (stereo not drawn),0.6%
4,OC1C=CSc2nc3ccccc3n21 (stereo not drawn),-17.8%
5,CCCCn1c(SCC(=O)OCC)nc2c1c(=O)[nH]c(=O)n2C,2.4%
6,CSc1nc(SCC(=O)NCc2ccco2)c2c3c(sc2n1)COC(C)(C)C3,50.1% (active)
7,COC(=O)c1ccccc1NC(=O)NCC1CCCO1 (stereo not drawn),8.4%
8,O=c1c2c3nc4ccccc4nc3n(/N=C/c3ccco3)c2ncn1CCC1=CCCCC1,30%
9,Cc1c(C)c2cc(Cl)c(OCc3nn[nH]n3)cc2oc1=O,-12%
10,COc1ccc(OC)c(Nc2nc(-c3sc(C)nc3C)cs2)c1,26.2%
11,CCC(=O)Nc1ccc(NC(=O)c2c(C)nc3ccccn23)cc1,-2.5%
12,C1CCN(c2nc(N3CCCCC3)nc(N3CCNCC3)n2)CC1,11.6%
13,Cn1c(NCCN2CCOCC2)nc2c1c(=O)n(Cc1cccc(Cl)c1)c(=O)n2C,22.4%
14,Cn1c(=O)c2c(nc(Br)n2Cc2c(F)cccc2Cl)n(C)c1=O,-11.4%
15,COc1ccc(OC)c(S(=O)(=O)n2nc(-c3ccccc3)cc2N)c1,-10.9%
16,CC(C)(C)Cc1nc(-c2ccccn2)no1,-9.1%
17,Cc1ccc(/C(O)=C2\C(=O)C(=O)N(c3cc(C)on3)C2c2cccc(Cl)c2)cc1 (stereo not drawn),55.9% (active)
18,Cc1ccc(S(=O)(=O)C(C#N)c2nc3ccccc3nc2N2CC(C)OC(C)C2)cc1C (stereo not drawn),76.5% (active)
19,CNc1sc(C(=O)c2cccs2)c(N)c1-c1nc2ccccc2s1,33.2%
20,Cc1ccc(CCN2CC(C(=O)NCCCN3CCOCC3)CC2=O)cc1 (stereo not drawn),2%
21,CCOC(=O)Nc1sc(=S)n(C)c1C,-11.2%
22,Cc1cccc(N2CCN(c3cccc(C)c3)C2c2cccnc2)c1,53.7% (active)
23,N#Cc1nc(COc2ccc(F)cc2)oc1NCCN1CCOCC1,-2.9%

# Source: PubChem BioAssay AID431 (Sanford-Burnham Center for Chemical Genomics, 2006)
